From PubChem BioAssay (EPA / NIEHS)
Records with an inconclusive call do not appear. Activity calls are given as the source filed them. Rule for the calls, unless noted: active = hit-call score of the fitted dose curve at least 0.9, where 1 is the maximum; inactive = score below 0.9.

How the values were obtained:
[1] = molecular target: Paired box protein Pax-6 (Homo sapiens) (UniProt P26367); test: ATG_Pax6_CIS: Attagene CIS-FACTORIAL HepG2 Assay for human Paired Box 6 (PAX6) (AID 2282956); settings: HepG2 CIS-FACTORIAL PAX6 reporter transcription, RNA readout; actives raise or lower the signal
Sequence of Paired box protein Pax-6 (Homo sapiens) (P26367 whole entry, looked up): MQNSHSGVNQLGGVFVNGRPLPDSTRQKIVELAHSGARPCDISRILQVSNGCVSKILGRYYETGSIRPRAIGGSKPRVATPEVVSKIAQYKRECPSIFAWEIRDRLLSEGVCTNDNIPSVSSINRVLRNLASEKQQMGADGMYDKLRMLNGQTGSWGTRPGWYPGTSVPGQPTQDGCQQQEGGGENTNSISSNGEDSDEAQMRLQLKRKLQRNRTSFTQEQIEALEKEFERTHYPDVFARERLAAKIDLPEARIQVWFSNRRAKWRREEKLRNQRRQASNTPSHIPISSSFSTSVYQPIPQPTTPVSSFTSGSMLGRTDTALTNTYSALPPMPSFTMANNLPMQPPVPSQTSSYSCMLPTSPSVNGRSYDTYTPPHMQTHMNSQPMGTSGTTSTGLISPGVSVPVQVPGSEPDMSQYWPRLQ
Procedure, shortened: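 DMSO-referenced bidirectional fits of reporter mRNA fluorescence; HepG2 with transient cis-promoter MRTUs, 24 h post-dose, RT-PCR plus capillary electrophoresis detection.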

[2] = ATG_PXRE_CIS: Attagene CIS-FACTORIAL HepG2 Assay for human Pregnane X Receptor Element (PXRE) (AID 2282957); settings: HepG2 Attagene CIS-FACTORIAL PXRE reporter, mRNA; actives raise or lower the signal
Procedure, shortened: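 Read-out: fluorescence of reporter-specific RT-PCR products resolved by capillary electrophoresis, fitted bidirectionally relative to DMSO. Human HepG2 liver cells carried transfected cis-promoter reporter units and were exposed to chemicals for 24 h.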

[3] = ATG_PPRE_CIS: Attagene CIS-FACTORIAL HepG2 Assay for human Peroxisome Proliferator-activated Response Element (PPRE) (AID 2282958); settings: HepG2 PPRE cis-element reporter, Attagene transcription factor profiling; actives raise or lower the signal
Procedure, shortened: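 Measured endpoint: PPRE-controlled reporter mRNA, detected by RT-PCR and capillary electrophoresis fluorescence, from transiently transfected HepG2 cells 24 h after dosing. Curves fitted in both directions using DMSO baseline.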

[4] = ATG_Sox_CIS: Attagene CIS-FACTORIAL HepG2 Assay for human SRY-box transcription factor (SOX) (AID 2282960); settings: HepG2 Attagene cis-factorial SOX reporter, mRNA; actives raise or lower the signal
Procedure, shortened: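 Gain- or loss-of-signal endpoint, fitted bidirectionally with DMSO as negative control. Based on reporter mRNA from transfected HepG2 cells harvested 24 h post-treatment and quantified via RT-PCR and capillary electrophoresis.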

[5] = molecular target: Transcription factor Sp1 (Homo sapiens) (UniProt P08047); test: ATG_Sp1_CIS: Attagene CIS-FACTORIAL HepG2 Assay for human Specificity Protein 1 (Sp1) (AID 2282961); settings: HepG2 Sp1 cis-reporter transcription, actives raise or lower the signal
Sequence of Transcription factor Sp1 (Homo sapiens) (P08047 whole entry, looked up, the tested form may be a part): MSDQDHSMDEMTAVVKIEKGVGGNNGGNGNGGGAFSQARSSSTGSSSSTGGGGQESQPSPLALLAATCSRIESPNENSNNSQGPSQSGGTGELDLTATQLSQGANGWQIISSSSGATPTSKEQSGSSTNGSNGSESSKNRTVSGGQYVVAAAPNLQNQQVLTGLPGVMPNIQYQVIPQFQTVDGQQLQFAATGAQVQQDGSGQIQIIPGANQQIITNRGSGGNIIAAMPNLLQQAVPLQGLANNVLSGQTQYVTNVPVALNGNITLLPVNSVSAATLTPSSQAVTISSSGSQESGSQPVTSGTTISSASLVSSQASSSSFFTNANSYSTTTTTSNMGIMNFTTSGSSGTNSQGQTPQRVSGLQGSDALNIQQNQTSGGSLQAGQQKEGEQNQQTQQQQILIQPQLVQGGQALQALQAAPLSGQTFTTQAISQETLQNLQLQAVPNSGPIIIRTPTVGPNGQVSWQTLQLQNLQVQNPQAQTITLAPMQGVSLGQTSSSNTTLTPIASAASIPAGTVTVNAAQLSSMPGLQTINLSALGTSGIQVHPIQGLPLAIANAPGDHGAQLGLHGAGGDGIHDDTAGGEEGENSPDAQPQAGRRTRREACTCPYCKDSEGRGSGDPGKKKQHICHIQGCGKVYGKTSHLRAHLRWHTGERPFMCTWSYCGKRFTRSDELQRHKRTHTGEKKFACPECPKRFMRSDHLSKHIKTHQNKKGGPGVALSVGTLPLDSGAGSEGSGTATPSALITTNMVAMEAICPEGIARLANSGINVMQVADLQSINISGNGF
Procedure, shortened: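 Endpoint reflects endogenous Sp1 transcriptional activity, not an exogenous fusion protein: HepG2 cells with transfected cis-regulated reporters, 24 h dosing, RT-PCR/capillary electrophoresis mRNA read-out, DMSO-normalised bidirectional fit.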

[6] = ATG_SREBP_CIS: Attagene CIS-FACTORIAL HepG2 Assay for human Sterol Regulatory Element Binding (SREBP) (AID 2282962); settings: HepG2 Attagene cis-factorial SREBP reporter, mRNA; actives raise or lower the signal
Procedure, shortened: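 In this cis-format assay, HepG2 liver cells express reporters controlled by promoter elements responsive to native transcription factors. Exposure lasts 24 h; reporter mRNA fluorescence from capillary electrophoresis gives the signal, fitted bidirectionally against DMSO.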

[7] = molecular target: Signal transducer and activator of transcription 3 (Homo sapiens) (UniProt P40763); test: ATG_STAT3_CIS: Attagene CIS-FACTORIAL HepG2 Assay for human Signal Transducer and Activator of Transcription 3 (STAT3) (AID 2282963); settings: HepG2, Attagene cis-factorial STAT3 reporter transcription; actives raise or lower the signal
Sequence of Signal transducer and activator of transcription 3 (Homo sapiens) (P40763 whole entry, looked up): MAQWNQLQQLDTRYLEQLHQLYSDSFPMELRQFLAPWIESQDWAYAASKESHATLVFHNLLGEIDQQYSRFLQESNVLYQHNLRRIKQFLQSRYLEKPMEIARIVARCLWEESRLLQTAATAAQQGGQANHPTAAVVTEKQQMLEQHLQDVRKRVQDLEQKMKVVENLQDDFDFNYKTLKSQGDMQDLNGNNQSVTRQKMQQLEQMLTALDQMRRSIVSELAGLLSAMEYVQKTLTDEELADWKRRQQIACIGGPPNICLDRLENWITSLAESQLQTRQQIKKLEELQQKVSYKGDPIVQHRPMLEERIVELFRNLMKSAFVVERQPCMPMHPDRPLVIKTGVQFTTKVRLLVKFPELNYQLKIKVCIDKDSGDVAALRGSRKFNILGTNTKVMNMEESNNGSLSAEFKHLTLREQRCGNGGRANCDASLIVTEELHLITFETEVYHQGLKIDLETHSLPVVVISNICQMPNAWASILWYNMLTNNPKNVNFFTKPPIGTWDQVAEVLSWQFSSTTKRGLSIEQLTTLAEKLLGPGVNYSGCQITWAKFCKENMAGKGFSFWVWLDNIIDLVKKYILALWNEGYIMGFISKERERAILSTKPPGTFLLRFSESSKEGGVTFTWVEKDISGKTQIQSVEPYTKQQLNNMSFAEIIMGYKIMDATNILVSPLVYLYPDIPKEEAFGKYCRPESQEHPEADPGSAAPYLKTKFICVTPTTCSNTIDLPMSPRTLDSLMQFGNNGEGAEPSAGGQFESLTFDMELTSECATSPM
Procedure, shortened: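 Cis-factorial format: endogenous transcription factors in HepG2 drive transfected reporter units. After 24 h treatment, reporter RNA was reverse-transcribed, amplified, FAM-labelled and HpaI-digested before CE analysis; activity scored in both directions against DMSO.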

[8] = ATG_TA_CIS: Attagene CIS-FACTORIAL HepG2 Assay for human TA Basal Promoter (AID 2282964); settings: HepG2 Attagene CIS-factorial TA basal promoter reporter; actives raise or lower the signal
Procedure, shortened: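 Transient MRTU transfection of HepG2 preceded 24 h compound exposure. Reporter mRNA levels were then read by RT-PCR with capillary electrophoresis, and this background-control endpoint was fitted bidirectionally to DMSO.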

[9] = ATG_TCF_b_cat_CIS: Attagene CIS-FACTORIAL HepG2 Assay for human T-Cell-Factor with beta-catenin (TCF/b-cat) (AID 2282965); settings: HepG2 TCF/beta-catenin cis-reporter transcription, actives raise or lower the signal
Procedure, shortened: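 Measured: reporter mRNA in HepG2 transiently transfected with cis-promoter reporter units, 24 h after chemical addition. Fitting was bidirectional, DMSO as negative control.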

[10] = ATG_TAL_CIS: Attagene CIS-FACTORIAL HepG2 Assay for human TAL Basal Promoter (AID 2282966); settings: HepG2 Attagene cis-factorial TAL promoter reporter; actives raise or lower the signal;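 note: background control endpoint measuring basal TAL promoter reporter mRNA not a specific factor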
Procedure, shortened: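 HepG2, transient MRTU transfection, 24 h compound exposure; RNA → oligo(dT) RT → PCR → 6-FAM primer extension → HpaI digest → CE fluorescence. Bidirectional curve fit vs DMSO. Background-control readout.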

[11] = ATG_TGFb_CIS: Attagene CIS-FACTORIAL HepG2 Assay for human Transforming Growth Factor (TGF) (AID 2282967); settings: HepG2 Attagene CIS TGFb reporter, mRNA transcription; actives raise or lower the signal
Procedure, shortened: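 After a 24-hour incubation with compound, transfected HepG2 cells were lysed for RNA; reporter cDNA was amplified, fluorescently end-labeled and separated by CE. DMSO served as baseline for bidirectional fits.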

[12] = ATG_VDRE_CIS: Attagene CIS-FACTORIAL HepG2 Assay for human Vitamin D Receptor Element (VDRE) (AID 2282968); settings: HepG2 VDRE cis-reporter transcription, actives raise or lower the signal
Procedure, shortened: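 Measures endogenous factor activity through cis-element-driven reporter transcripts in transiently transfected HepG2. Cells are treated 24 h; reporter mRNA is quantified by RT-PCR and capillary electrophoresis; fitting is bidirectional.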

[13] = molecular target: X-box-binding protein 1 (Homo sapiens) (UniProt P17861); test: ATG_Xbp1_CIS: Attagene CIS-FACTORIAL HepG2 Assay for human X-box Binding Protein 1 (XBP1) (AID 2282972); settings: HepG2 XBP1 cis-element reporter, Attagene multiplex; actives raise or lower the signal
Sequence of X-box-binding protein 1 (Homo sapiens) (P17861 whole entry, looked up): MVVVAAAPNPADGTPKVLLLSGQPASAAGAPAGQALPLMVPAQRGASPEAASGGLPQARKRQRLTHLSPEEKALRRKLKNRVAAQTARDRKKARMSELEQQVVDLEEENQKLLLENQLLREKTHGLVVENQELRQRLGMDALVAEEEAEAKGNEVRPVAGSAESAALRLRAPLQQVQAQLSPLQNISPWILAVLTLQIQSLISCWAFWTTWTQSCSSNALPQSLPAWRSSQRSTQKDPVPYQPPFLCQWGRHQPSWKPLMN
Procedure, shortened: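 Changes in reporter transcript abundance, read by RT-PCR and capillary electrophoresis, reflect endogenous transcription factor activity. Transfected HepG2 cells received compound for 24 hours; DMSO defined baseline for bidirectional analysis.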

[14] = ATG_M_19_TRANS: Attagene TRANS-FACTORIAL HepG2 Assay for M19 Transcription Factor (Internal Marker) (AID 2282974; active = hit-call score of the fitted dose curve at least 0.9, where 1 is the maximum); settings: HepG2 Attagene TRANS-FACTORIAL M19 internal marker reporter
Procedure, shortened: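 Using RT-PCR and capillary electrophoresis, reporter mRNA from transiently transfected human HepG2 cells was quantified following 24 h exposure; activity was fitted in the positive direction against DMSO.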

[15] = ATG_RORE_CIS: Attagene CIS-FACTORIAL HepG2 Assay for human RAR-related Orphan Receptor Element (RORE) (AID 2282959); settings: HepG2 Attagene cis-factorial RORE reporter, mRNA; actives raise or lower the signal
Procedure, shortened: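 Transiently transfected HepG2 reporter cells were treated 24 h. Reporter transcripts were detected by RT-PCR and capillary electrophoresis, with bidirectional fitting against DMSO.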

[16] = ATG_GAL4_TRANS: Attagene TRANS-FACTORIAL HepG2 Assay for GAL4 (Internal Marker) (AID 2282976; active = hit-call score of the fitted dose curve at least 0.9, where 1 is the maximum); settings: HepG2 Attagene TRANS GAL4 internal marker reporter
Procedure, shortened: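 RT-PCR/capillary electrophoresis readout of reporter mRNA. HepG2, transient MRTU transfection (GAL4-UAS reporters), 24 h compound exposure. Background-control endpoint, positive direction vs DMSO baseline.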

[17] = molecular target: Estrogen-related receptor gamma (Homo sapiens) (UniProt P62508); test: ATG_ERRg_TRANS: Attagene TRANS-FACTORIAL HepG2 Assay for human Estrogen-Related Receptor gamma (ERRg) (AID 2282977; active = hit-call score of the fitted dose curve at least 0.9, where 1 is the maximum;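 note: hits increase reporter signal over DMSO so potencies reflect activators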); settings: HepG2 Attagene TRANS reporter, ERRg transactivation
Sequence of Estrogen-related receptor gamma (Homo sapiens) (P62508 whole entry, looked up, the tested form may be a part): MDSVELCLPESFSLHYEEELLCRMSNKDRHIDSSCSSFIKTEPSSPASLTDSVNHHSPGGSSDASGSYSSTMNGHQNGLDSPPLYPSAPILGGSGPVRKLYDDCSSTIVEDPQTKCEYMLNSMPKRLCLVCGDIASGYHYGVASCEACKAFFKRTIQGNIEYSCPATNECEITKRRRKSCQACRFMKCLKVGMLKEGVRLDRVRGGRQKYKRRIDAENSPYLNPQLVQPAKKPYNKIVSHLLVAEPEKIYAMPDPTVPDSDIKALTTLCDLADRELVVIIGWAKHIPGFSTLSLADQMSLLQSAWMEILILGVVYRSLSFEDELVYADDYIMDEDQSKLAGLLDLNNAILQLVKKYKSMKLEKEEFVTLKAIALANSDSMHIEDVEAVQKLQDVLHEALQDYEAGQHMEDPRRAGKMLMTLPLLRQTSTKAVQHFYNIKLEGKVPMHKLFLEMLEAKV
Procedure, shortened: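 Readout: fluorescent reporter-mRNA fragments resolved by capillary electrophoresis after RT-PCR and HpaI cut. Cells: transiently transfected HepG2 carrying GAL4-UAS reporters driven by exogenous NR-Gal4 chimeras, dosed 24 h. Activity fitted upward relative to DMSO baseline.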

[18] = molecular target: Steroid hormone receptor ERR1 (Homo sapiens) (UniProt P11474); test: ATG_ERRa_TRANS: Attagene TRANS-FACTORIAL HepG2 Assay for human Estrogen-Related Receptor alpha (ERRa) (AID 2282971; active = hit-call score of the fitted dose curve at least 0.9, where 1 is the maximum); settings: HepG2 Attagene TRANS reporter, ERRa transactivation
Sequence of Steroid hormone receptor ERR1 (Homo sapiens) (P11474 whole entry, looked up, the tested form may be a part): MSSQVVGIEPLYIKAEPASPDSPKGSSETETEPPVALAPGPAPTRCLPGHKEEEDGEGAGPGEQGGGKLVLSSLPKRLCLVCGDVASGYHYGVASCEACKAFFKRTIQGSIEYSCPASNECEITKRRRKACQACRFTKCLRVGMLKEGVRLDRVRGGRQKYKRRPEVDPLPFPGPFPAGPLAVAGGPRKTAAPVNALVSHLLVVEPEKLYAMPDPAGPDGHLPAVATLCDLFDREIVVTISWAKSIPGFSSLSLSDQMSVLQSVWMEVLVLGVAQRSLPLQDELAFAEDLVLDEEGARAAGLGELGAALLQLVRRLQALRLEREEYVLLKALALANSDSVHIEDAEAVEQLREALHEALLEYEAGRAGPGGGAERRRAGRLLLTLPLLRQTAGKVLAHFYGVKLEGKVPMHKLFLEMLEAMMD
Procedure, shortened: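 Transfected HepG2, 24 h dosing, ERRa-Gal4 chimera driving GAL4-UAS reporter. Readout: reporter mRNA via RT-PCR plus capillary electrophoresis (fluorescence). Positive direction vs DMSO control.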

[19] = molecular target: Nuclear receptor subfamily 1 group I member 3 (Homo sapiens) (UniProt Q14994); test: ATG_CAR_TRANS: Attagene TRANS-FACTORIAL HepG2 Assay for human Constitutive Androstane Receptor (CAR) (AID 2282969; active = hit-call score of the fitted dose curve at least 0.9, where 1 is the maximum;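 note: activators raise reporter mRNA above DMSO so AC50 marks induction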); settings: HepG2 Attagene TRANS-FACTORIAL CAR reporter
Sequence of Nuclear receptor subfamily 1 group I member 3 (Homo sapiens) (Q14994 whole entry, looked up, the tested form may be a part): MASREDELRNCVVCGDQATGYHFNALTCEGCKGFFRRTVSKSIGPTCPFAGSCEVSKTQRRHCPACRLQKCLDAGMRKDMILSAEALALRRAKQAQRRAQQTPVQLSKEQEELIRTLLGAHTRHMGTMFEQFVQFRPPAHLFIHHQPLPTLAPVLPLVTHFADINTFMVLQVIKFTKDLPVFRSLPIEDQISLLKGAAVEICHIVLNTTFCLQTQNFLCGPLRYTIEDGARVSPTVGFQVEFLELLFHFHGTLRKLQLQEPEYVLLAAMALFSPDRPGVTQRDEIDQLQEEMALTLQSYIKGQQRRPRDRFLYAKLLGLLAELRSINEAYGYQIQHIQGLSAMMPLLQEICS
Procedure, shortened: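 Signal is reporter mRNA induction relative to DMSO, measured 24 h after dosing by RT-PCR with fluorescent primer extension and capillary electrophoresis. Human HepG2 liver cells carried transiently transfected chimeric NR-Gal4/GAL4-UAS reporter constructs.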

Measured: AC50

Nc1ccc2cc(S(=O)(=O)O)cc(O)c2c1N=Nc1ccccc1C(F)(F)F
active: [2] 38.5 µM
not listed: [15] | [16] | [17] | [18] | [19]
inactive: all other assays above

NC(=S)NNC(N)=S
not listed: [5] | [6] | [12] | [17] | [18] | [19]
inactive: all other assays above

COC(C)(C)CCO
not listed: [15] | [18] | [19]
inactive: all other assays above

IC(I)I
active: [2] 5.98 µM
not listed: [12] | [15] | [16] | [19]
inactive: all other assays above

C=C(C)CNCC
active: [2] 52.9 µM
not listed: [14] | [15] | [17]
inactive: all other assays above

CCC(C)=O
not listed: [5] | [14] | [18] | [19]
inactive: all other assays above

C=C(CC(=O)O)C(=O)O
not listed: [5] | [8] | [14] | [17] | [18] | [19]
inactive: all other assays above

CC(Oc1cc(Cl)ccc1Cl)C(=O)O (configuration not stated)
active: [2] 82.1 µM | [3] 100 µM
not listed: [5] | [12] | [17] | [18]
inactive: all other assays above
